Consider 34 compounds from ChEMBL document CHEMBL1961873, “Compounds: GSK PKIS; Assays: Nanosyn kinase panel” (2012).

SMILES strings stand for the structures.

Sequence of Ribosomal protein S6 kinase alpha-2 (Homo sapiens) (Q15349 whole entry): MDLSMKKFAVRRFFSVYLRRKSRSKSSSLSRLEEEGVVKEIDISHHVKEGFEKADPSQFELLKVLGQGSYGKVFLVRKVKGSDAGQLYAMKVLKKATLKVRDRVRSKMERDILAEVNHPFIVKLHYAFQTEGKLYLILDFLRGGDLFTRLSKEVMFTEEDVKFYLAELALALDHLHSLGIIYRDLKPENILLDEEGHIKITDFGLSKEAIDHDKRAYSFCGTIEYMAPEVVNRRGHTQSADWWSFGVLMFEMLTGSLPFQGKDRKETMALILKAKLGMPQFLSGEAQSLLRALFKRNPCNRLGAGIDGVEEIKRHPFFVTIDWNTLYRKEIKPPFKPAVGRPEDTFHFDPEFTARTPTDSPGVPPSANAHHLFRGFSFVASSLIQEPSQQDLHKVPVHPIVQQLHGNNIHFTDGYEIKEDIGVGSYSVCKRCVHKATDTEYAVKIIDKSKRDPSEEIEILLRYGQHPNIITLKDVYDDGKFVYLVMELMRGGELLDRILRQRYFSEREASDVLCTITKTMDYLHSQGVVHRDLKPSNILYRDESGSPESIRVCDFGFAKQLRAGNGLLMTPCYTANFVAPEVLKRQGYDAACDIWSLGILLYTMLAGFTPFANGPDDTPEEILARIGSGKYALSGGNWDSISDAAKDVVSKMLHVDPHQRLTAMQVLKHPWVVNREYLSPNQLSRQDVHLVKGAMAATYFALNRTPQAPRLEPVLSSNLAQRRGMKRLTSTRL
Sequence of Ribosomal protein S6 kinase alpha-3 (Homo sapiens) (P51812 whole entry): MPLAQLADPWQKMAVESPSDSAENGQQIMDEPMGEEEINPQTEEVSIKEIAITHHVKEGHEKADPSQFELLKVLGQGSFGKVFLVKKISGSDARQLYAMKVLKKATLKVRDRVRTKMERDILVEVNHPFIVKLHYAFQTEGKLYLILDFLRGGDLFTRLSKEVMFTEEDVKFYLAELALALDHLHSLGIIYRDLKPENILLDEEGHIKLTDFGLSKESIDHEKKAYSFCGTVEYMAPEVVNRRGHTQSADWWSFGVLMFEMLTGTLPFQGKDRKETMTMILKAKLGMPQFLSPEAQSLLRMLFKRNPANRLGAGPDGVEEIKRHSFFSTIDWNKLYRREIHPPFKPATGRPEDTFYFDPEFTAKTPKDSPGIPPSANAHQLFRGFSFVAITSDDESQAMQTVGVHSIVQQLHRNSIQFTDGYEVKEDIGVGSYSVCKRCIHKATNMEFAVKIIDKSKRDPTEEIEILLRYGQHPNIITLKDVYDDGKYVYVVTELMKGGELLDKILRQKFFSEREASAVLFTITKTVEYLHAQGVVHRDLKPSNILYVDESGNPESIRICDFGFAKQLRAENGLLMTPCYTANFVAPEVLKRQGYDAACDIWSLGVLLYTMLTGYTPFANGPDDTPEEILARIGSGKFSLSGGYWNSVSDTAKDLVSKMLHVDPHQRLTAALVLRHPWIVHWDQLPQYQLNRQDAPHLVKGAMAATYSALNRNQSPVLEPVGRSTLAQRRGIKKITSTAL

The first test addresses Ribosomal protein S6 kinase alpha-3 (Homo sapiens) (UniProt P51812). Conditions: at 1 µM.
In general, inhibition refers to the drop in the measured response relative to a control, in per cent. Turning to `Cc1cccc2c1NC(=O)/C2=N\Nc1ccc(S(N)(=O)=O)cc1`, the inhibition turned out to be 1.26%.
In the case of `Clc1ccc(-c2nn3ncccc3c2-c2ccnc(Nc3ccccc3)n2)cc1`, the inhibition amounted to 1.89%.
On the same count and under the same terms, for `COc1ccc(-c2cc(-c3c[nH]nc3-c3ccccn3)ccn2)cc1` the value was 4.06%.
The same measure, in the same setting: under `NS(=O)(=O)c1ccc(Nc2ncc(-c3ccccc3)o2)cc1` stands 4.01%; under `c1ccc(-c2nc3n(c2-c2ccc4c(c2)OCO4)CCC3)nc1`, 5.78%; under `N#Cc1c(NC(=O)c2ccc(F)cc2)sc2c1CCCC2`, 2.51%.
For the compound `CC(C)COC(=O)c1ccc2c(c1)/C(=C/Nc1ccc(S(N)(=O)=O)cc1)C(=O)N2`, the inhibition was found to be 36%.
The same measure, in the same setting: for `Cc1ccc2c(-c3ccnc(Nc4ccccc4)n3)c(-c3ccc(F)cc3)nn2n1` the value was 0.63%; for `CS(=O)(=O)CCNCc1ccc(-c2ccc3ncnc(Nc4ccc(OCc5ccccc5)c(C(F)(F)F)c4)c3c2)o1`, 1.72%.
For the compound `O=C(O[C@H]1CN[C@H](C#Cc2cc3ncnc(Nc4ccc(Cc5ccccc5)cc4)c3s2)C1)N1CCOCC1`, the inhibition is 1.79%.
With `COc1ccc2[nH]c3c4[nH]c5ccc(OC)cc5c4c4c(c3c2c1)C(=O)NC4=O`, the inhibition was found to be 80.1%.
The same measure, in the same setting: under `COc1ccc2c(-c3ccnc(Nc4cccc(OC(F)(F)F)c4)n3)cnn2n1` stands 1.1%; under `CN1CCC(n2cnc(-c3ccc(F)cc3)c2-c2ccnc(N)n2)CC1`, 2.82%; under `CN(C)CCOc1ccc(-c2nc(-c3ccncc3)c(-c3ccc4c(c3)CC/C4=N\O)[nH]2)cc1`, 2%.
As for `COc1cc(N2CCN(C(C)C)CC2)ccc1Nc1nc(Nc2ccc(F)cc2C(N)=O)c2cc[nH]c2n1`, the inhibition amounted to 57%.
Regarding `CNC(=O)c1cncc(/C=C/c2ccccc2Cl)c1`, the inhibition turned out to be 1.38%.
Consider `[O-][S+]1CCN(Cc2ccc(-c3ccc4ncnc(Nc5ccc(OCc6cccc(F)c6)c(Cl)c5)c4c3)o2)CC1`, for which the inhibition is 0.78%.
As for `COc1ccc(-c2nn3ncccc3c2-c2ccnc(Nc3ccc4c(c3)OCCO4)n2)cc1`, the inhibition worked out at 0.87%.
For the compound `FC(F)(F)c1cccc(-c2nn3ncccc3c2-c2ccnc(Nc3ccc4c(c3)OCCO4)n2)c1`, the inhibition was -1.39%.
In the case of `CNC(=O)c1cc(-c2ccc(F)cc2)cc(-c2ccc(S(=O)(=O)N3CCCC3)cc2)c1N`, the inhibition turned out to be 1.69%.
In the case of `CNC(=O)c1cccc(C#Cc2cncnc2Nc2ccc(OCc3cccc(F)c3)c(Cl)c2)c1`, the inhibition was 0.62%.
As for `CCOc1ccc2c(-c3ccnc(Nc4cccc(C(F)(F)F)c4)n3)cnn2n1`, the inhibition is 1.88%.
The same measure, in the same setting: for `CC(C)(CO)CNC(=O)c1ccc2c(c1)/C(=N/Nc1ccc(S(N)(=O)=O)cc1)C(=O)N2` the value was 4.41%; for `Cc1ccc(O)cc1Nc1ccnc2cc(-c3ccccn3)ccc12`, -0.99%; for `COC(=O)c1sc(-n2cnc3cc(OC)c(OC)cc32)cc1OCc1ccccc1C(F)(F)F`, 1.3%.
Still for that read-out and setting: for `CC(=O)Nc1cccc(C#Cc2cncnc2Nc2ccc(OCc3cccc(F)c3)c(Cl)c2)c1` the value was -0.35%; for `Fc1cccc(COc2ccc(Nc3ncnc4sc(-c5ccco5)cc34)cc2Cl)c1`, 3.12%; for `COc1cc2ncn(-c3cc(OCc4ccccc4C(F)(F)F)c(C(=O)N(C)C)s3)c2cc1OC`, 0.59%.
As to `COc1cc2c(cc1Nc1nc(Nc3ccsc3C(N)=O)c3cc[nH]c3n1)N(C(=O)CN(C)C)CCC2(C)C`, the inhibition came out at 50.7%.
The same measure, in the same setting: for `Nc1ncc(-c2cccc(S(N)(=O)=O)c2)c2scc(-c3ccc(F)c(Cl)c3)c12` the value was 2.98%.
As for `O=C(Nc1n[nH]c2cc(-c3ccc(F)cc3)ccc12)C1CC1`, the inhibition was 9.26%.
Regarding `Cc1cccc(Nc2ncc(-c3ccccc3)o2)c1`, the inhibition was determined as 3.43%.
On the same count and under the same terms, for `CCCN(CCS(C)(=O)=O)Cc1ccc(-c2ccc3ncnc(Nc4ccc(OCc5cccc(F)c5)c(Cl)c4)c3c2)o1` the value was 0.24%; for `N#Cc1c(NC(=O)CN2CCOCC2)sc2c1CCCC2`, 0.9%.

Another test addresses Ribosomal protein S6 kinase alpha-2 (Homo sapiens) (UniProt Q15349). The following applies: at 0.1 µM.
Regarding `Cc1cccc2c1NC(=O)/C2=N\Nc1ccc(S(N)(=O)=O)cc1`, the inhibition worked out at 1.69%.
Regarding `Clc1ccc(-c2nn3ncccc3c2-c2ccnc(Nc3ccccc3)n2)cc1`, the inhibition amounted to 0.49%.
`COc1ccc(-c2cc(-c3c[nH]nc3-c3ccccn3)ccn2)cc1`: the inhibition stood at 2.82%.
With `NS(=O)(=O)c1ccc(Nc2ncc(-c3ccccc3)o2)cc1`, the inhibition amounted to 2.5%.
Still for that read-out and setting: for `c1ccc(-c2nc3n(c2-c2ccc4c(c2)OCO4)CCC3)nc1` the value was 1.95%; for `N#Cc1c(NC(=O)c2ccc(F)cc2)sc2c1CCCC2`, -0.44%.
Same read-out and setting: under `CC(C)COC(=O)c1ccc2c(c1)/C(=C/Nc1ccc(S(N)(=O)=O)cc1)C(=O)N2` stands 5.76%.
On the same count and under the same terms, under `Cc1ccc2c(-c3ccnc(Nc4ccccc4)n3)c(-c3ccc(F)cc3)nn2n1` stands 2.02%; under `CS(=O)(=O)CCNCc1ccc(-c2ccc3ncnc(Nc4ccc(OCc5ccccc5)c(C(F)(F)F)c4)c3c2)o1`, 2.31%.
`O=C(O[C@H]1CN[C@H](C#Cc2cc3ncnc(Nc4ccc(Cc5ccccc5)cc4)c3s2)C1)N1CCOCC1`: the inhibition stood at 2.02%.
The same measure, in the same setting: under `COc1ccc2[nH]c3c4[nH]c5ccc(OC)cc5c4c4c(c3c2c1)C(=O)NC4=O` stands 73.5%; under `COc1ccc2c(-c3ccnc(Nc4cccc(OC(F)(F)F)c4)n3)cnn2n1`, 1.43%.
As for `CN1CCC(n2cnc(-c3ccc(F)cc3)c2-c2ccnc(N)n2)CC1`, the inhibition is 1.52%.
With `CN(C)CCOc1ccc(-c2nc(-c3ccncc3)c(-c3ccc4c(c3)CC/C4=N\O)[nH]2)cc1`, the inhibition was 1.9%.
With `COc1cc(N2CCN(C(C)C)CC2)ccc1Nc1nc(Nc2ccc(F)cc2C(N)=O)c2cc[nH]c2n1`, the inhibition came to 8.2%.
With `CNC(=O)c1cncc(/C=C/c2ccccc2Cl)c1`, the inhibition was -0.36%.
Still for that read-out and setting: for `[O-][S+]1CCN(Cc2ccc(-c3ccc4ncnc(Nc5ccc(OCc6cccc(F)c6)c(Cl)c5)c4c3)o2)CC1` the value was 3.09%; for `COc1ccc(-c2nn3ncccc3c2-c2ccnc(Nc3ccc4c(c3)OCCO4)n2)cc1`, 1.27%; for `FC(F)(F)c1cccc(-c2nn3ncccc3c2-c2ccnc(Nc3ccc4c(c3)OCCO4)n2)c1`, 1.2%.
In the case of `CNC(=O)c1cc(-c2ccc(F)cc2)cc(-c2ccc(S(=O)(=O)N3CCCC3)cc2)c1N`, the inhibition was 2.73%.
On the same count and under the same terms, under `CNC(=O)c1cccc(C#Cc2cncnc2Nc2ccc(OCc3cccc(F)c3)c(Cl)c2)c1` stands -0.63%; under `CCOc1ccc2c(-c3ccnc(Nc4cccc(C(F)(F)F)c4)n3)cnn2n1`, 1.09%; under `CC(C)(CO)CNC(=O)c1ccc2c(c1)/C(=N/Nc1ccc(S(N)(=O)=O)cc1)C(=O)N2`, 0.48%.
Same read-out and setting: for `Cc1ccc(O)cc1Nc1ccnc2cc(-c3ccccn3)ccc12` the value was 1.68%; for `COC(=O)c1sc(-n2cnc3cc(OC)c(OC)cc32)cc1OCc1ccccc1C(F)(F)F`, 1.77%; for `CC(=O)Nc1cccc(C#Cc2cncnc2Nc2ccc(OCc3cccc(F)c3)c(Cl)c2)c1`, 1.46%.
On the same count and under the same terms, for `Fc1cccc(COc2ccc(Nc3ncnc4sc(-c5ccco5)cc34)cc2Cl)c1` the value was 2.51%.
Regarding `COc1cc2ncn(-c3cc(OCc4ccccc4C(F)(F)F)c(C(=O)N(C)C)s3)c2cc1OC`, the inhibition was -0.15%.
The same measure, in the same setting: under `COc1cc2c(cc1Nc1nc(Nc3ccsc3C(N)=O)c3cc[nH]c3n1)N(C(=O)CN(C)C)CCC2(C)C` stands 8.55%; under `Nc1ncc(-c2cccc(S(N)(=O)=O)c2)c2scc(-c3ccc(F)c(Cl)c3)c12`, 3.17%.
On to `O=C(Nc1n[nH]c2cc(-c3ccc(F)cc3)ccc12)C1CC1`, for which the inhibition is 3.68%.
Still for that read-out and setting: for `Cc1cccc(Nc2ncc(-c3ccccc3)o2)c1` the value was 2.17%; for `CCCN(CCS(C)(=O)=O)Cc1ccc(-c2ccc3ncnc(Nc4ccc(OCc5cccc(F)c5)c(Cl)c4)c3c2)o1`, 1.59%.
On to `N#Cc1c(NC(=O)CN2CCOCC2)sc2c1CCCC2`, for which the inhibition turned out to be 1.89%.
